Inconclusive results are not listed. Active and inactive are the calls of the source. Unless noted, calls follow the shape of the dose curve; as a rule, active = well fitted curve in the direction sought with a large enough effect in the repeat runs; inconclusive = weak or mixed curves; inactive = no such curve, though single readings can be large; an effect the other way counts as inactive or inconclusive.
Legend:
[1] = A CellTox Green Cytotoxicity Assay to monitor cytotoxicity in HEK293 cells - 32 hour (AID 1224881); also: nearly all actives have a fitted effect of over 40% in size
Method in brief: (§1)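 Read-out: fluorescence of a cell-impermeant cyanine dye staining DNA of dead cells, proportional to cytotoxicity. HEK293, 600 cells/well with reagent, compound (23 nL DMSO) added after 5 h; reads at 0, 8, 16, 24, 32, 40 h.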

[2] = A CellTox Green Cytotoxicity Assay to monitor cytotoxicity in HepG2 cells - 0 hour (AID 1224882); also: nearly all actives have a fitted effect of over 35% in size
Method in brief: (§2)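 HepG2, 600 cells/well premixed w/ CellTox Green; 5 h settle, 37 C/5% CO2; pintool cpd add (DMSO); 37 C, 40 h; fluorescence read at 0, 8, 16, 24, 32, 40 h.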

[3] = A CellTox Green Cytotoxicity Assay to monitor cytotoxicity in HepG2 cells - 32 hour (AID 1224883); also: nearly all actives have a fitted effect of over 50% in size
Method in brief: as §2

[4] = A CellTox Green Cytotoxicity Assay to monitor cytotoxicity in HEK293 cells - 8 hour (AID 1224884); also: nearly all actives have a fitted effect of over 35% in size
Method in brief: as §1

[5] = qHTS RealTime-Glo MT Cell Viability Assay in HepG2 cells - 16 hour (AID 1224885); also: nearly all actives have a fitted effect of over 50% in size
Method in brief: (§3)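 Viability was tracked continuously by NanoLuc luminescence from prosubstrate reduced by living HepG2 cells, at successive time points over 40 h of compound exposure. Cells with reagent were preincubated 5 h at 37 °C before compound addition.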

[6] = qHTS RealTime-Glo MT Cell Viability Assay in HEK293 cells - 24 hour (AID 1224886); also: top concentration of the series differs between compounds; nearly all actives have a fitted effect of over 50% in size
Method in brief: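 Viability tracked continuously by luminescence as live cells reduce a prosubstrate for NanoLuc; HEK293 cells preincubated 5 h, compound-treated at 37 C, and read at 0, 8, 16, 24, 32 and 40 h.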

[7] = qHTS RealTime-Glo MT Cell Viability Assay in HEK293 cells - 8 hour (AID 1224887); also: top concentration of the series differs between compounds; nearly all actives have a fitted effect of over 50% in size
Method in brief: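 Luminescence readout at each listed time point; HEK293, 600 cells/well, RealTime-Glo MT reagent added with cells; compounds pinned (23 nL in DMSO) after 5 h at 37 C; continuous culture at 37 C.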

[8] = qHTS RealTime-Glo MT Cell Viability Assay in HepG2 cells - 0 hour (AID 1224889); also: nearly all actives have a fitted effect of over 50% in size
Method in brief: as §3

[9] = A CellTox Green Cytotoxicity Assay to monitor cytotoxicity in HepG2 cells - 8 hour (AID 1224890); also: nearly all actives have a fitted effect of over 45% in size
Method in brief: as §2

[10] = qHTS assay to identify small molecule antagonists of the estrogen receptor alpha (ER-alpha) signaling pathway using the BG1 cell line in the presence of 0.1 nM 17-beta-estradiol - cell viability counter screen (AID 1259241); also: nearly all actives have a fitted effect of over 40% in size
Method in brief: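 VM7Luc4E2 cells (endogenous full-length ER-alpha, 4xERE-luciferase), cultured 5 days in charcoal-stripped serum, exposed to compounds with 0.1 nM 17beta-estradiol (final) for 22 hr at 37C. Viability read in same wells as live-cell protease fluorescence after 30 min.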

[11] = qHTS assay to identify small molecule phospholipidosis (PLD) inducers (AID 1259344; active = well fitted curve in the direction sought with a large enough effect; an effect the other way counts as inactive or inconclusive)
Method in brief: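 After 4 h attachment on collagen I, HepG2 cells were dosed with compound alongside LipidTOX Red, kept 24 h at 37 C, fixed, and imaged for lamellar phospholipid pits.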

[12] = qHTS assay to identify small molecule HDAC inhibitors (AID 1259364);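 also: wild-type HCT-116 cells with endogenous class I/II HDAC activity; top concentration of the series differs between compounds; nearly all actives have a fitted effect of over 45% in size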
Method in brief: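 HCT-116 (wild type), 1,500 cells/well, overnight; compound 2 hr 37C 5% CO2; HDAC-Glo I/II reagent 30 min RT; luminescence readout.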

[13] = qHTS assay to identify small molecule HDAC inhibitors - cell viability counter screen (AID 1259365)
Method in brief: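 Wild-type HCT-116 cells, 1,500/well, cultured overnight, then compound-treated 2 h at 37 C. Viability measured as ATP luminescence with CellTiter-Glo after 30 min at room temperature.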

[14] = qHTS assay to identify small molecule agonists of the sonic hedgehog signaling (Shh) pathway - cell viability counter screen (AID 1259366); also: nearly all actives have a fitted effect of over 50% in size
Method in brief: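 NIH/3T3-derived Gli1-Luc reporter cells, 2,000 per well, received compound after 4 h and were treated about 23 h at 37C. Viability measured in the same wells by CellTiter-Fluor fluorescence after 1 h.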

[15] = qHTS assay to identify small molecule antagonists of the sonic hedgehog signaling (Shh) pathway - cell viability counter screen (AID 1259367); also: nearly all actives have a fitted effect of over 55% in size
Method in brief: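 Conditioned medium drove Shh signaling in 3T3 Gli1-Luc cells exposed to compounds at 37C and 5% CO2. Viability was determined from CellTiter-Fluor fluorescence, with reagent incubated 1 hr after 23 hr of treatment.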

[16] = qHTS assay to identify small molecule agonists of the sonic hedgehog signaling (Shh) pathway (AID 1259368; calls by dose curve;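 also: NIH/3T3-derived 3T3Gli1-Luc cells carrying a stable Gli1-driven firefly luciferase reporter; series mostly up to about 92 µM; nearly all actives have a fitted effect of over 15% in size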)
Method in brief: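 Read-out: firefly luciferase luminescence from a Gli1 response element reporter stably integrated in NIH/3T3-derived 3T3Gli1-Luc cells, measured 30 min at room temperature after reagent addition. Compound exposure lasted 24 hr at 37 C, 5% CO2.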

[17] = qHTS assay to identify small molecule antagonists of the androgen receptor (AR) signaling pathway using the MDA cell line in the presence of 0.5 nM R1881 - cell viability counter screen (AID 1259242); also: nearly all actives have a fitted effect of over 45% in size
Method in brief: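 Live-cell protease fluorescence, CellTiter-Fluor, 30 min at 37C. Cells: MDA-kb2, 3,000/well, preincubated 5 hr. Compounds plus 0.5 nM R1881 final, 16 hr, 37C, 0% CO2.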

[18] = molecular target: Androgen receptor (Homo sapiens) (UniProt P10275); test: qHTS assay to identify small molecule antagonists of the androgen receptor (AR) signaling pathway using the MDA cell line in the presence of 0.5 nM R1881 (AID 1259243); also: nearly all actives have a fitted effect of over 50% in size
Method in brief: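 MDA-kb2, MMTV-luc (AR/GR elements); 3,000 cells/well; cpd + 0.5 nM R1881 final; 16 hr 37C, 0% CO2; ONE-Glo 30 min RT; luminescence.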

[19] = A CellTox Green Cytotoxicity Assay to monitor cytotoxicity in HEK293 cells - 16 hour (AID 1224888); also: nearly all actives have a fitted effect of over 35% in size
Method in brief: as §1

[20] = molecular target: Estrogen receptor (Homo sapiens) (UniProt P03372); test: qHTS assay to identify small molecule antagonists of the estrogen receptor alpha (ER-alpha) signaling pathway using the BG1 cell line in the presence of 0.1 nM 17-beta-estradiol (AID 1259244); also: nearly all actives have a fitted effect of over 50% in size
Method in brief: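 Luminescence after ONE-Glo (30 min, room temperature) measured ERE-luciferase activity in VM7Luc4E2 cells treated 22 h with compound and 0.1 nM final 17beta-estradiol as stimulator.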

Measured: Potency

Chain of Estrogen receptor (Homo sapiens) (P03372 whole entry, looked up): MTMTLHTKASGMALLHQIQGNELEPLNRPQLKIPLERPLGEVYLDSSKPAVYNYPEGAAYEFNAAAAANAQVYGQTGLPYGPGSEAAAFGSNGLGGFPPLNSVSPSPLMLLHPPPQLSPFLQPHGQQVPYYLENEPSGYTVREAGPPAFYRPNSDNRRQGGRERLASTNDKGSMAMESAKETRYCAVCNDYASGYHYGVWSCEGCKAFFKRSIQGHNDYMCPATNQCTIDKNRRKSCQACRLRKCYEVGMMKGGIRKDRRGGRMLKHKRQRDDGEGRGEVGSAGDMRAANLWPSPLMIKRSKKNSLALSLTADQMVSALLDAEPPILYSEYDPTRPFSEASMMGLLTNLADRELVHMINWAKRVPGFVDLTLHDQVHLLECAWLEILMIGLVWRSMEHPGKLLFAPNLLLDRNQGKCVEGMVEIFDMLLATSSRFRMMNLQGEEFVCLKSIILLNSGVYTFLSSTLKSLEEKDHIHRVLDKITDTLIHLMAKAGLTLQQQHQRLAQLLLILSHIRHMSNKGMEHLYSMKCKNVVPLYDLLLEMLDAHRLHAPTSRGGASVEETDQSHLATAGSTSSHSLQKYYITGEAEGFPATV
Chain of Androgen receptor (Homo sapiens) (P10275 whole entry, looked up): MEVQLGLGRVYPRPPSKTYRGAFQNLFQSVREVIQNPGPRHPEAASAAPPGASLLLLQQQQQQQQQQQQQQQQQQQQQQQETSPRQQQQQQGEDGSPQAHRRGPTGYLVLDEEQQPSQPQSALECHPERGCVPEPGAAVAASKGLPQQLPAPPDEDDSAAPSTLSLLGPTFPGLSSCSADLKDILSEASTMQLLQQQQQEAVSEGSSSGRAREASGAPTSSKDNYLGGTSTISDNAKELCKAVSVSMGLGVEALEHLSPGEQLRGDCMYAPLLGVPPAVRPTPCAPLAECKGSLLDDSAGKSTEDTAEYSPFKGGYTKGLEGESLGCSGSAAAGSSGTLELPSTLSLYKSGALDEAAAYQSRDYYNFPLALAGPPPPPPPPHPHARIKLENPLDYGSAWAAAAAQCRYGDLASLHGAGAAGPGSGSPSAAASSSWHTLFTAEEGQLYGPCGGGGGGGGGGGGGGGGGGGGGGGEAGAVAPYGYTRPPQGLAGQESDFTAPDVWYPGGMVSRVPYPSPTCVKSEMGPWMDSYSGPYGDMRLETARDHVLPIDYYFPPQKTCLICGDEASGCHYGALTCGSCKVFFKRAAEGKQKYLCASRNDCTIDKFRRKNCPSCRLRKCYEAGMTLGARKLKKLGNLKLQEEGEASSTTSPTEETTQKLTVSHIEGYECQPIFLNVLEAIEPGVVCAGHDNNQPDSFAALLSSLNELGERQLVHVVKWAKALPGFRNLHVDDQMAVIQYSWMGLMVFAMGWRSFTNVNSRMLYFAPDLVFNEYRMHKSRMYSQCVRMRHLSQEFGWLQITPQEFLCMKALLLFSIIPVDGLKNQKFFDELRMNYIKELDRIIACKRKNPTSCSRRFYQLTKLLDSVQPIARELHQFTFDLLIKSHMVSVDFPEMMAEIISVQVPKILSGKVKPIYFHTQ

CC1CC(OC(=O)C(O)c2ccccc2)CC(C)(C)N1C (stereo unspecified)
not listed: [17] | [18] | [19] | [20]
inactive: all other assays above

OC(CCN1CCCC1)(c1ccccc1)C1CCCCC1 (stereo unspecified)
not listed: [14] | [15] | [19] | [20]
inactive: all other assays above

CCC(=O)C1CC(C(C)C)CC=C1C (stereo unspecified)
not listed: [9] | [11] | [17]
inactive: all other assays above

CNC(=O)c1cnn(-c2nc(N)c3ncn([C@@H]4O[C@H](CO)[C@@H](O)[C@H]4O)c3n2)c1
not listed: [9] | [11] | [18] | [19]
inactive: all other assays above

CC1=C(CC=O)C(C)(C)CCC1
not listed: [9] | [11] | [17] | [18] | [20]
inactive: all other assays above

Clc1cc(Cl)nc(Cl)n1
not listed: [9] | [11] | [18] | [20]
inactive: all other assays above

Nc1ncnc2c1ncn2[C@H]1CC[C@@H](CO)O1
not listed: [10] | [18]
inactive: all other assays above

CCCCCCCCCCC(=O)O
not listed: [9] | [11] | [18]
inactive: all other assays above

Source: PubChem BioAssay (Tox21)
